In PubChem BioAssay (Tox21) one finds Potency data, which are given here for 13 compounds.

Structures are written as SMILES. Where “and” joins values, the source holds several entries; their conditions need not be identical. Equal values may be shown once. Where a structure was tested more than once in an assay, its records may differ in their call. Calls of active or inactive are those of the source. Unless noted, calls come from the whole dose curve; as a rule, active = well fitted curve in the direction sought with a large enough effect in the repeat runs; inconclusive = weak or mixed curves; inactive = no such curve, though single readings can be large; an effect the other way counts as inactive or inconclusive.

Experiment [1] in a line: qHTS assay for identifying genotoxic compounds that show differential cytotoxicity against isogenic chicken DT40 cell lines with known DNA damage response pathways - Rev3 mutant cell line (AID 743014). Note: nearly all actives have a fitted effect of over 55% in size. Note: potency is the fitted concentration of half-maximal effect. The conditions noted are these: chicken DT40 Rev3-/- viability, CellTiter-Glo, 40 h; series mostly up to 68.4 µM.
Experiment [2] is described as follows: qHTS assay for identifying genotoxic compounds that show differential cytotoxicity against isogenic chicken DT40 cell lines with known DNA damage response pathways - Rad54/Ku70 mutant cell line (AID 743015). Note: nearly all actives have a fitted effect of over 60% in size. Note: potency is the fitted concentration of half-maximal effect. Particulars: DT40 Rad54/Ku70 mutant viability, CellTiter-Glo, 40 h; series mostly up to 66.8 µM. On the technique in general: Quantitative high-throughput screening tests each substance at several concentrations.

Experiment [3] can be described thus: qHTS assay to identify small molecule antagonists of the androgen receptor (AR) signaling pathway - cell viability counter screen (AID 743033; note: nearly all actives have a fitted effect of over 45% in size; note: potency is the fitted concentration of half-maximal effect). The conditions noted are these: AR-bla HEK293 viability, CellTiter-Glo luminescence, 16 h; series mostly up to 58.5 µM.
The target in experiment [4] is Androgen receptor (Homo sapiens) (UniProt P10275). Briefly: qHTS assay to identify small molecule antagonists of the androgen receptor (AR) signaling pathway (AID 743035; active = well fitted inhibition curve with a large enough effect in the signal ratio in the repeat runs, not every such curve was filed as active; inconclusive = weak or mixed curves, or effect the other way; inactive = no such curve, though single readings can be large or run the other way; the % refers to the signal ratio; note: potency is the fitted concentration of half-maximal effect). Particulars: HEK293 AR-UAS-bla, R1881-stimulated, beta-lactamase FRET, 16 h; series mostly up to 58.5 µM. The method in brief:
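HEK293 cells stably carrying a UAS-driven beta-lactamase reporter (AR-UAS-bla GripTite) were plated for 4 h at 37C, then given compound and the agonist R1881 and incubated 16 h. Reporter activity was read by LiveBLAzer B/G FRET fluorescence after 2 h at room temperature.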

Experiment [5] has the same target. Briefly: qHTS assay to identify small molecule agonists of the androgen receptor (AR) signaling pathway using the MDA cell line (AID 743040; note: nearly all actives have a fitted effect of over 20% in size). The conditions noted are these: MDA-kb2 AR-luc cells, MMTV luciferase, 16 h; series mostly up to 70.3 µM. The method in brief: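 After a 5 h incubation at 37C and 0% CO2, MDA-kb2 reporter cells were dosed with compounds in DMSO and kept 16 h under the same conditions. Luciferase activity was then read as luminescence with ONE-Glo.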

Experiment [6] can be described thus: qHTS assay to identify small molecule antagonists of the androgen receptor (AR) signaling pathway using the MDA cell line - cell viability counter screen (AID 743041; note: nearly all actives have a fitted effect of over 45% in size; note: potency is the fitted concentration of half-maximal effect). Particulars: MDA-kb2 viability, CellTiter-Fluor, 16 h, cells co-treated with R1881 androgen agonist; series mostly up to 70.3 µM. Summed up:
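R1881-driven MDA-kb2 AR-luc cells, 3,000/well, were dosed with library compounds for 16 h; cell health came from CellTiter-Fluor fluorescence in the reporter wells.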

In experiment [7] the target is Androgen receptor (Homo sapiens) (UniProt P10275). Briefly: qHTS assay to identify small molecule antagonists of the androgen receptor (AR) signaling pathway using the MDA cell line (AID 743042; note: nearly all actives have a fitted effect of over 55% in size; note: potency is the fitted concentration of half-maximal effect). The conditions noted are these: MDA-kb2 AR-luc, MMTV luciferase, R1881 antagonist, 16 h; series mostly up to 70.3 µM. Summed up: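 Antagonist mode: compounds plus R1881 agonist added to MDA-kb2 AR-luc cells, incubated 16 h at 37C. Luciferase reporter luminescence quantified, with multiplexed CellTiter-Fluor readout for cell viability.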
Chain of Androgen receptor (Homo sapiens) (P10275 whole entry, looked up): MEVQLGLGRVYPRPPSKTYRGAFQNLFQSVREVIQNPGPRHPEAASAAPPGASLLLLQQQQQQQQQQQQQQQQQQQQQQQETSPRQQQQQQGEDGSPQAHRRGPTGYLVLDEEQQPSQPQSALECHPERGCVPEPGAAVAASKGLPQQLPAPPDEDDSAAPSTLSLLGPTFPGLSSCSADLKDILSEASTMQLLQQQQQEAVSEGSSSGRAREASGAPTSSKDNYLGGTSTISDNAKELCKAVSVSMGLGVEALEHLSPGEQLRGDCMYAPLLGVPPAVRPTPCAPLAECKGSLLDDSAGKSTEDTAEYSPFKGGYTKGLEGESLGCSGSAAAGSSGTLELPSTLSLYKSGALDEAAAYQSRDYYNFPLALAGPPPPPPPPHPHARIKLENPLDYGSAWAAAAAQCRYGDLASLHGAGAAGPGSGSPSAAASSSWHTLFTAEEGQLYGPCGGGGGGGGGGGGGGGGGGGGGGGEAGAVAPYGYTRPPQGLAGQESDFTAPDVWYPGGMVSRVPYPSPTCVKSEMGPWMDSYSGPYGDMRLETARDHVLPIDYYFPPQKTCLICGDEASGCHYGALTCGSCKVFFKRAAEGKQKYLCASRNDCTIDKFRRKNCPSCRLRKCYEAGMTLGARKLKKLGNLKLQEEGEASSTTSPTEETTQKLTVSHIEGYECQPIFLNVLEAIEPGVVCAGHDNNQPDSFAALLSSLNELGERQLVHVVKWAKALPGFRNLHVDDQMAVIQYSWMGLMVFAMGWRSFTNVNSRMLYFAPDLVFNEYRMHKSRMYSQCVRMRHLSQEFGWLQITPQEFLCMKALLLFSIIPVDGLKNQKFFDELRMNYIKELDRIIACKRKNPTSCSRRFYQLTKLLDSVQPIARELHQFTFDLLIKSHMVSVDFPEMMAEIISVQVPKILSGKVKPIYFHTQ

A short description of experiment [8]: qHTS assay to identify small molecule antagonists of the estrogen receptor alpha (ER-alpha) signaling pathway - cell viability counter screen (AID 743074; calls by dose curve;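 note: HEK293 cells carrying ER-alpha-UAS-bla reporter stimulated with 17beta-estradiol; nearly all actives have a fitted effect of over 45% in size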; note: potency is the fitted concentration of half-maximal effect). Particulars: ERalpha-bla HEK293 viability, CellTiter-Glo luminescence, 18 h; series mostly up to 69.4 µM.
The target in another experiment is Aromatase (Homo sapiens) (UniProt P11511). Briefly: qHTS assay to identify aromatase inhibitors (AID 743083). Note: nearly all actives have a fitted effect of over 55% in size. Note: potency is the fitted concentration of half-maximal effect. The conditions noted are these: MCF-7 aro ERE, testosterone-driven ERE luciferase, 24 h; series mostly up to 70.3 µM.
Chain of Aromatase (Homo sapiens) (P11511 whole entry, looked up): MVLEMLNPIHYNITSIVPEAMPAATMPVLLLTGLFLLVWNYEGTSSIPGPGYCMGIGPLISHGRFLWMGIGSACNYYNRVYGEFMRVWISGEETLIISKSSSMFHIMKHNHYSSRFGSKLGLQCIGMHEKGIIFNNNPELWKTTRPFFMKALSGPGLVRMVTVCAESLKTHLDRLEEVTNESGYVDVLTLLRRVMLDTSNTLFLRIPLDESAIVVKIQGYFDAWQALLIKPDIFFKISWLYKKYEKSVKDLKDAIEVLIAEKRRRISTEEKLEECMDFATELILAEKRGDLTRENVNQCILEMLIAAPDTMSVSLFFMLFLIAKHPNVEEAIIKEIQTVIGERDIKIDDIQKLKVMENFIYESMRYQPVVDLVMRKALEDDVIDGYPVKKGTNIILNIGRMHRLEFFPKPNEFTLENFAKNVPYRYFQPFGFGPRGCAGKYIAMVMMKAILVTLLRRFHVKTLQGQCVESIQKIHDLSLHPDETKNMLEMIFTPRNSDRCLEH
A short description of experiment [9]: qHTS assay for identifying genotoxic compounds that show differential cytotoxicity against isogenic chicken DT40 cell lines with known DNA damage response pathways - wild type cell line (AID 743012). Note: nearly all actives have a fitted effect of over 60% in size. Note: potency is the fitted concentration of half-maximal effect. Particulars: DT40 wild type chicken cells viability, CellTiter-Glo, 40 h; series mostly up to 68.4 µM. The method in brief:
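Parental DNA repair-proficient DT40 cells, 300 per well, were pre-incubated ~0.5 h at 37 C/5% CO2, pin-dosed with compounds in DMSO, then incubated 40 h. Viability was read as CellTiter-Glo luminescence after 30 min at room temperature.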

Experiment [10] in a line: qHTS assay to identify small molecule antagonists of the thyroid receptor (TR) signaling pathway - cell viability counter screen (AID 743064). Note: potency is the fitted concentration of half-maximal effect; nearly all actives have a fitted effect of over 50% in size. Particulars: GH3.TRE-Luc viability, CellTiter-Fluor, 24 h; series mostly up to 70.3 µM. The method in brief:
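Plate GH3.TRE-Luc cells; incubate 4 h at 37 °C; add compound, then T3 to 1 nM final; incubate 23.5 h; add CellTiter-Fluor; incubate 30 min at 37 °C, 5% CO2; read fluorescence.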

Experiment [11] is described as follows: qHTS assay to identify small molecule antagonists of the thyroid receptor (TR) signaling pathway (AID 743065). Note: potency is the fitted concentration of half-maximal effect; nearly all actives have a fitted effect of over 55% in size. The conditions noted are these: GH3.TRE-Luc, T3-stimulated luciferase inhibition, 23.5 h; series mostly up to 70.3 µM. The method in brief:
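Antagonism measured as loss of luciferase signal in GH3 cells stably carrying a TRE-luciferase reporter, co-treated with compound and T3 (1 nM final) for 23.5 h at 37 C. Viability was read in the same well by CellTiter-Fluor.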

The test system of experiment [12] is thyroid hormone receptor (rat, GH3 cells). Briefly: qHTS assay to identify small molecule agonists of the thyroid receptor (TR) signaling pathway (AID 743066; calls by dose curve). The conditions noted are these: GH3.TRE-Luc cells, TR agonist luciferase, 24 h; series mostly up to 83.9 µM.
Experiment [13] in a line: qHTS assay to identify small molecule antagonists of the estrogen receptor alpha (ER-alpha) signaling pathway using the BG1 cell line - cell viability counter screen (AID 743081).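 Note: compound given together with 17beta-estradiol as the ER stimulus; nearly all actives have a fitted effect of over 45% in size.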 Particulars: BG1Luc4E2 viability, CellTiter-Fluor, 22 h; series mostly up to 70.3 µM.
The target of experiment [14] is Estrogen receptor (Homo sapiens) (UniProt P03372). Briefly: qHTS assay to identify small molecule agonists of the estrogen receptor alpha (ER-alpha) signaling pathway (AID 743075; calls by dose curve; note: potency is the fitted concentration of half-maximal effect). The conditions noted are these: HEK293 ER-alpha-UAS-bla, beta-lactamase FRET ratio, 18 h; series mostly up to 70.1 µM.
Chain of Estrogen receptor (Homo sapiens) (P03372 whole entry, looked up): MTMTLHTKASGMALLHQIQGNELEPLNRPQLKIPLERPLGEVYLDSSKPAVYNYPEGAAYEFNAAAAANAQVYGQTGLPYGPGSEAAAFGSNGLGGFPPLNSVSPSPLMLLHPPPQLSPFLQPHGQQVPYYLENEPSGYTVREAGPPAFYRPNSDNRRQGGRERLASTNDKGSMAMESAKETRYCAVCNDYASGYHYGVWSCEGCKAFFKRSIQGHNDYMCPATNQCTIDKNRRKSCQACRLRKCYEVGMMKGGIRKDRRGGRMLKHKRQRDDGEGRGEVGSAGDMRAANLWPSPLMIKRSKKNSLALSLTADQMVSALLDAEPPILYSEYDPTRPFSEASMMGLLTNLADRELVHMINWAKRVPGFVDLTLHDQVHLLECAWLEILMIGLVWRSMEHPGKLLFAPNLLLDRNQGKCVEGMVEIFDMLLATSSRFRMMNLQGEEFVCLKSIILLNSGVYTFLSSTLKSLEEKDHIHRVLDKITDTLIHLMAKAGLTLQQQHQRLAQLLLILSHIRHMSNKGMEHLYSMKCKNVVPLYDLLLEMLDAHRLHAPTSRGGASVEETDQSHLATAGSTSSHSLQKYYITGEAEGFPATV
Experiment [15] is described as follows: qHTS assay to identify small molecule antagonists of the estrogen receptor alpha (ER-alpha) signaling pathway using the BG1 cell line (AID 743080; calls by dose curve;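 note: BG1 cells stimulated with 17beta-estradiol alongside compound; nearly all actives have a fitted effect of over 25% in size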; note: potency is the fitted concentration of half-maximal effect). Particulars: BG1Luc4E2 ERE-luciferase antagonist mode, luminescence; activity change, negative = inhibition: at 70.3 µM (top of the series). The method in brief:
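Luminescence from a 4×ERE-luciferase reporter in BG1-Luc-4E2 cells served as read-out. Cells, pre-cultured 5 days in stripped-serum phenol-red-free medium, were exposed to compound with 17beta-estradiol co-stimulation for 21.5 h at 37 C.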

For experiment [16], the target named is Estrogen receptor (Homo sapiens) (UniProt P03372). Briefly: qHTS assay to identify small molecule antagonists of the estrogen receptor alpha (ER-alpha) signaling pathway (AID 743069; active = well fitted curve in the direction sought with a large enough effect in the signal ratio in the repeat runs, not every such curve was filed as active; inconclusive = weak or mixed curves, or effect the other way; inactive = no such curve, though single readings can be large or run the other way; the % refers to the signal ratio; note: potency is the fitted concentration of half-maximal effect). The conditions noted are these: HEK293 ER-alpha-UAS-bla, beta-lactamase ratio, antagonist mode; series mostly up to 69.4 µM. Summed up:
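Compound effects are measured against 17beta-estradiol stimulation in HEK293 cells with a UAS-controlled beta-lactamase reporter for ER-alpha. Exposure lasts 18 hr at 37C; LiveBLAzer B/G FRET substrate follows for 2 hr at room temperature.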

For experiment [17] the target is unchanged. Briefly: qHTS assay to identify small molecule agonists of the estrogen receptor alpha (ER-alpha) signaling pathway using the BG1 cell line (AID 743079). Note: nearly all actives have a fitted effect of over 20% in size. Particulars: BG1Luc4E2 cells, ERE-luciferase agonist, 22 h; activation: at 70.3 µM (top of the series).

On to `CC(NCCC(c1ccccc1)c1ccccc1)c1ccccc1` (configuration not stated), for which the Potency was 4.22 µM (active) in experiment [1]; 5.31 µM (active) in experiment [2]; 21.3 µM (active) in [3]; 21.3 µM (active) in [4]; 23.7 µM (active) in experiment [6]; 23.7 µM (active) in experiment [7]. Further, the Potency is 23.9 µM (active) in experiment [8] and 29.8 µM (active) with Aromatase (Homo sapiens). Further, in experiment [5], the Potency entry is “inactive”.

Consider `O=C1c2c(O)ccc(O)c2C(=O)c2c(NCCNCCO)ccc(NCCNCCO)c21`, for which the Potency in experiment [9] is 7.2 nM (active); in experiment [1], 0.0101 µM (active); in experiment [4] it was 0.512 µM (active); in experiment [6] it was 9.43 µM (active); in [7], 5.07 µM (active); in experiment [10] it was 0.569 µM (active). The Potency in experiment [11] was 0.507 µM (active); with Aromatase (Homo sapiens), 9.02 µM (active). Also, the Potency entry in experiment [5], in experiment [12], in experiment [8] and in experiment [13] was “inactive” in each case.

Take `O=C1Nc2ccc(Cl)cc2[C@@](C#CC2CC2)(C(F)(F)F)O1`: the Potency in [1] was 26.6 µM (active); in [2], 21.1 µM (active); in experiment [10] it was 29.8 µM (active); in experiment [15], 33.5 µM (active); with Aromatase (Homo sapiens) it was 23.7 µM (active). For the same compound, the Potency result in experiment [6], in experiment [8], in experiment [14] and in experiment [13] was “inactive” each time.

As to `CCOC(=O)C1=C(C)NC(C)=C(C(=O)OCC)C1c1ccccc1/C=C/C(=O)OC(C)(C)C`, the Potency in [9] was 2660 nM (active); in experiment [1] it was 3.76 µM (active); in experiment [2] it was 5.96 µM (active); in [10] it was 13.3 µM (active); in experiment [11], 10.6 µM (active); in experiment [14], 6.74 µM [fluorescent] (active). Also, the Potency in [15] is 33.5 µM (active). For the same compound, the Potency result in experiment [3], in experiment [5], in experiment [6], in experiment [8] and in [13] was “inactive” each time.

On to `CC(C)(C)C1=CC(=O)C=C(C(C)(C)C)C1=O`, for which the Potency entry in experiment [9], in experiment [3], in experiment [12], in experiment [16], in experiment [14] and in experiment [17] was “inactive” throughout. Besides, the Potency entry in experiment [15] and in experiment [13] was “inactive” throughout. Further, the Potency with Aromatase (Homo sapiens) was 34.4 µM (active).

For `Clc1ccc(C(Cn2ccnc2)OCc2ccsc2Cl)c(Cl)c1` (configuration not stated), the Potency is 11.9 µM (active) in experiment [1]; 13.3 µM (active) in experiment [2]; 26.8 µM (active) in experiment [3]; 13.3 µM (active) in experiment [10]; 5.31 µM (active) with Aromatase (Homo sapiens). In addition, the Potency entry in experiment [15] and in [13] was “inactive” in each case.

With `CC(=O)OC(OC(C)=O)c1ccc([N+](=O)[O-])o1`, the Potency was 5.54 µM (active) in [1]; 15.6 µM (active) in experiment [2]; 22.3 µM (active) in experiment [3]; 13.9 µM (active) in experiment [10]; 13.9 µM (active) in experiment [11]; 17.5 µM (active) with Aromatase (Homo sapiens). In addition, in experiment [12], the Potency entry is “inactive”.

Regarding `CCOC(=O)N1CCC(=C2c3ccc(Cl)cc3CCc3cccnc32)CC1`, the Potency in [9] is 8.41 µM (active) and 8.63 µM (active); in experiment [1], 7.5 µM (active) and 9.69 µM (active); in experiment [2], 9.44 µM (active) and 10.9 µM (active); in experiment [3], 17.4 µM (active); in [10], 26.6 µM (active) and 27.3 µM (active); in [11], 11.9 µM (active) and 9.69 µM (active). For the same compound, the Potency was 26.8 µM [inconclusive] (active) in [16]; “inactive and 61.1 µM (active)” in [15]. The Potency result in experiment [12], in experiment [8], in experiment [14] and in experiment [13] was “inactive” throughout.

Take `CCN1CCN(c2cc(-c3ccc(F)cc3)c3c(n2)CCCCCC3)CC1`: the Potency result in experiment [2], in experiment [3], in [4], in [5], in [6] and in experiment [7] was “inactive” in each case. The Potency result (in experiment [12]; in [8]; with Aromatase (Homo sapiens)) was “inactive” throughout. Further, in [10], the Potency is 13.3 µM (active).

With `C/C=C/C(=O)Oc1c(CCCCCC(C)C)cc([N+](=O)[O-])cc1[N+](=O)[O-]`, the Potency was 3.44 µM (active) in [1]; 2.43 µM (active) in experiment [2]; 7.76 µM (active) in [3]; 7.7 µM (active) in experiment [6]; 12.2 µM (active) in [10]; 3.86 µM (active) in experiment [11]. The results for the Potency (in [16]; with Aromatase (Homo sapiens)) were 4.9 µM [inconclusive] (active) and 15.4 µM (active), respectively. Further, the Potency entry in experiment [12] is “inactive”.

Consider `CN(C)c1ccc(N=Nc2ccccc2C(=O)O)cc1`, for which the Potency entry in experiment [9], in experiment [1], in experiment [3], in [12], in [14] and in experiment [15] was “inactive” each time. Besides, the Potency in experiment [11] is 9.69 µM (active); with Aromatase (Homo sapiens), 54.5 µM (active).

In the case of `CC(=O)Oc1ccc(C2(c3ccc(OC(C)=O)cc3)Oc3ccccc3NC2=O)cc1`, the Potency result (in experiment [3]; in [12]; in [8]; in [13]; with Aromatase (Homo sapiens)) was “inactive” each time. In addition, the Potency in experiment [11] was 5.96 µM (active); in experiment [16], 8.49 µM [inconclusive] (active); in experiment [14], 7.56 µM [inconclusive] (active).

Take `N#CSCSc1nc2ccccc2s1`: the Potency in experiment [1] was 0.969 µM (active); in experiment [2], 0.969 µM (active); in experiment [3], 13.8 µM (active); in experiment [10], 1.54 µM (active); in experiment [11], 0.864 µM (active); with Aromatase (Homo sapiens), 15.4 µM (active). Also, the Potency entry in [5], in experiment [14], in experiment [17] and in experiment [13] was “inactive” each time.
